In PubChem BioAssay AID488984 (The Scripps Research Institute Molecular Screening Center, 2010):
Unmarked numbers belong to inactive results. Calls of active or inactive are those of the source. No stated cut-off is given here; in the data, active means inhibition above about 55%; inactive means the rest.

Tested on: SARS coronavirus 3C-like protease (3CLpro, nsp5)
Experiment: blockers of SARS 3CLpro activity – biochemical, fluorescence, set 2, late-stage follow-up (AID 488984)
Settings: recombinant 3CLpro, fluorogenic peptide cleavage; at 100 µM; hits give high values

Structure (SMILES) | inhibition
CCC(=O)Nc1ccc(N(C(=O)Cn2c(C)nc3ccccc32)C(C(=O)NC(C)(C)C)c2ccsc2)cc1 (stereo not given) | 0.52%
CC(C)(C)NC(=O)C(c1cccnc1)N(C(=O)Cc1cccnc1)c1ccc(C(C)(C)C)cc1 (stereo not given) | 20.2%
CC(C)(C)NC(=O)C(c1cccnc1)N(C(=O)Cc1cccnc1)C1CC1 (stereo not given) | 7.01%
CC(C)(C)NC(=O)C(c1cccnc1)N(C(=O)c1cccc2c1CCCC2)C1CC1 (stereo not given) | 8.14%
CC(C)(C)NC(=O)C(c1ccsc1)N(C(=O)Cc1cccc2ccccc12)c1ccc(C(C)(C)C)cc1 (stereo not given) | 22.3%
CC(C)c1ccc(N(C(=O)Cc2cccnc2)C(C(=O)NC(C)(C)C)c2cccnc2)cc1 (stereo not given) | 2.83%
CC(C)(C)NC(=O)C(c1ccsc1)N(C(=O)Cc1cccc2ccccc12)c1ccc(OCF)cc1 (stereo not given) | 18.2%
CC(C)(C)NC(=O)C(c1cccnc1)N(C(=O)Cc1c[nH]c2ccccc12)c1ccc(C(C)(C)C)cc1 (stereo not given) | 30.6%
CC(C)(C)NC(=O)C(c1ccsc1)N(C(=O)Cc1c[nH]c2ccccc12)c1ccc(C(C)(C)C)cc1 (stereo not given) | 26.3%
CC(C)(C)NC(=O)C(c1cccnc1)N(C(=O)c1ccc(C(F)(F)F)nc1)c1ccc(OCF)cc1 (stereo not given) | 13.7%
CC(C)(C)NC(=O)C(c1ccsc1)N(C(=O)c1cccc2c1CCCC2)c1ccc(F)cc1 (stereo not given) | 14.4%
CC(C)(C)NC(=O)C(c1ccsc1)N(C(=O)c1ccc(C#N)cc1)C1CC1 (stereo not given) | 11.2%
CC(C)(C)NC(=O)C(c1ccsc1)N(C(=O)Cn1nnc2ccccc21)c1ccc(N)cc1 (stereo not given) | 74.8% (active)
CC(C)(C)NC(=O)C(c1ccsc1)N(C(=O)c1ccc(C(F)(F)F)nc1)c1ccc(C(C)(C)C)cc1 (stereo not given) | 19.7%
CC(C)(C)NC(=O)C(c1ccsc1)N(C(=O)Cc1cccc2ccccc12)c1ccc(F)cc1 (stereo not given) | 19.2%
CC(C)(C)NC(=O)C(c1cccnc1)N(C(=O)c1ccc(C#N)cc1)c1ccc(C(C)(C)C)cc1 (stereo not given) | -0.02%
CC(C)c1ccc(N(C(=O)Cc2cccc3ccccc23)C(C(=O)NC(C)(C)C)c2cccnc2)cc1 (stereo not given) | -1.29%
CC(C)(C)NC(=O)C(c1ccsc1)N(C(=O)Cc1c[nH]c2ccccc12)C1CC1 (stereo not given) | 48.4%

Structure (SMILES) | inhibition
CCC(=O)Nc1ccc(N(C(=O)Cn2cnc3ccccc32)C(C(=O)NC(C)(C)C)c2ccsc2)cc1 (stereo not given) | 61.1% (active)
Cc1nccn1CC(=O)N(c1ccc(NS(C)(=O)=O)cc1)C(C(=O)NC(C)(C)C)c1ccsc1 (stereo not given) | 0.44%
CC(C)(C)NC(=O)C(c1ccsc1)N(C(=O)c1ccco1)c1ccc(OC(F)F)cc1 (stereo not given) | 25.9%
CC(C)c1ccc(N(C(=O)c2ccc(C#N)cc2)C(C(=O)NC(C)(C)C)c2ccsc2)cc1 (stereo not given) | -5.45%
CC(C)(C)NC(=O)C(c1cccnc1)N(C(=O)c1ccco1)c1ccc(F)cc1 (stereo not given) | -4.66%
CC(C)(C)NC(=O)C(c1cccnc1)N(C(=O)Cc1cccnc1)c1ccc(OCF)cc1 (stereo not given) | 18.7%
CC(C)(C)NC(=O)C(c1cccnc1)N(C(=O)Cc1cccc2ccccc12)c1ccc(C(C)(C)C)cc1 (stereo not given) | 19.6%
CC(C)(C)NC(=O)C(c1cccnc1)N(C(=O)c1ccc(C(F)(F)F)nc1)c1ccc(F)cc1 (stereo not given) | 10.5%
Cc1nc2ccccc2n1CC(=O)N(c1ccc(C(C)(C)C)cc1)C(C(=O)NC(C)(C)C)c1ccsc1 (stereo not given) | 2.02%
CC(C)(C)NC(=O)C(c1ccsc1)N(C(=O)c1ccc(C(F)(F)F)nc1)c1ccc(OCF)cc1 (stereo not given) | 21.3%
CC(C)(C)NC(=O)C(c1cccnc1)N(C(=O)Cc1cccc2ccccc12)c1ccc(F)cc1 (stereo not given) | -7.86%
CC(C)(C)NC(=O)C(c1cccnc1)N(C(=O)Cc1cccc2ccccc12)C1CC1 (stereo not given) | 2.44%
CC(C)(C)NC(=O)C(c1ccsc1)N(C(=O)c1n[nH]c2ccccc12)c1ccc(C(C)(C)C)cc1 (stereo not given) | 17.9%
CC(C)(C)NC(=O)C(c1cccnc1)N(C(=O)c1ccco1)c1ccc(OC(F)F)cc1 (stereo not given) | 45.5%
CC(C)(C)NC(=O)C(c1cccnc1)N(C(=O)c1ccc(C(F)(F)F)nc1)C1CC1 (stereo not given) | 5.34%
CC(C)(C)NC(=O)C(c1cccnc1)N(C(=O)Cc1c[nH]c2ccccc12)c1ccc(OCF)cc1 (stereo not given) | 11.5%
CC(C)(C)NC(=O)C(c1cccnc1)N(C(=O)c1ccc(C#N)cc1)C1CC1 (stereo not given) | -4.03%
